For 40 molecules, outcome results are on record in PubChem BioAssay (Tox21).

Records with an inconclusive call do not appear. The source made the active and inactive calls. Calls come from the whole dose curve; as a rule, active = well fitted inhibition curve with a large enough effect in the signal ratio in the repeat runs (not every such curve was filed as active); inconclusive = weak or mixed curves, or effect the other way; inactive = no such curve, though single readings can be large or run the other way; the % refers to the signal ratio.

Chain of Peroxisome proliferator-activated receptor delta (Homo sapiens) (Q03181 whole entry, looked up): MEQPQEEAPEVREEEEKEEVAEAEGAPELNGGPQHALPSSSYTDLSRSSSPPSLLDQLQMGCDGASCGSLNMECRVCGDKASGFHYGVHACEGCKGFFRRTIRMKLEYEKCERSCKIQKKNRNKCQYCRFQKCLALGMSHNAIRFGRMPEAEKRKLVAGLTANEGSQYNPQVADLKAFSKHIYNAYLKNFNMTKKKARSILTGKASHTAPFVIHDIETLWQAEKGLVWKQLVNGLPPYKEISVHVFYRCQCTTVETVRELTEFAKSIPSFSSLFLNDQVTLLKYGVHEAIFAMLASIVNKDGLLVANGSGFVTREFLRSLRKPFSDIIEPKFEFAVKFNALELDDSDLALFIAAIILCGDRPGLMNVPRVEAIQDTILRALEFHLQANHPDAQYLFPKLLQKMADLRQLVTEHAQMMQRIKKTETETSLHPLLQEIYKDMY

The assay concerns the target Peroxisome proliferator-activated receptor delta (Homo sapiens) (UniProt Q03181). The experiment in a line: qHTS assay to identify small molecule antagonists of the peroxisome proliferator-activated receptor delta (PPARd) signaling pathway (AID 743215).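 Note: cells stimulated with agonist L165041 at 300 nM final during compound exposure.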 The note with it: HEK293H PPARd-UAS-bla, beta-lactamase FRET ratio, antagonist, 17 h; series mostly up to 62 µM. The source says:
U.S. Tox21 Program National Center for Advancing Translational Sciences [NCATS] NIH Chemical Genomics Center [NCGC] U.S. Environmental Protection Agency [EPA] National Institutes of Environmental Health Sciences [NIEHS] National Toxicology Program [NTP] U.S. Food and Drug Administration [FDA] Tox21 Assay Overview: The peroxisome proliferator-activated receptors (PPARs) are lipid-activated transcription factors of the nuclear receptor superfamily with three distinct subtypes namely PPAR alpha, PPAR delta (PPARd) and PPAR gamma. All these subtypes heterodimerizes with Retinoid X receptor (RXR) and have different physiological functions. […] To identify the compounds that inhibit PPAR-delta signaling, GeneBLAzer PPAR delta UAS-bla HEK293H cell line (Invitrogen, Carlsbad, CA, USA) containing a beta-lactamase reporter gene under the control of an Upstream Activator Sequence (UAS) was used to screen the Tox21 compound library.
Tox21 Assay Protocol Summary: PPARd-bla cells were dispensed at 3000 cells/5uL/well in 1536-well black wall/clear bottom plates using a Multidrop Combi (Thermo Fisher Scientific, Waltham, MA) dispenser. After the assay plates were incubated at 37 C and 5% CO2 for 5 h, 23 nL of compounds dissolved in DMSO, positive controls or DMSO only was transferred to the assay plate by a Pintool station (Kalypsys, San Diego, CA), followed by addition of 1ul L165041 (300 nM, final concentration in the wells). The assay plates were incubated at 37 C for 17 h, and then 1 uL of LiveBLAzerTM B/G FRET substrate was added using a Bioraptr Flying Reagent Dispenser (FRD) workstation (Beckman Coulter, Indianapolis, IN, USA). The assay plates were incubated at room temperature for 2 h and fluorescence intensity was measured by an Envision plate reader (PerkinElmer, Shelton, CT).
Turning to `CC(C)C/C=C(\C=O)c1ccccc1`, the result was inactive.

In the case of `CC(=O)CC/C=C(\C)CC/C=C(\C)CC/C=C(\C)CCC=C(C)C`, the result was inactive.

Take `CCC(C(=O)O)c1ccc(N2Cc3ccccc3C2=O)cc1` (stereo not given): the result was inactive.

Take `O=C(OCCCCCOC(=O)c1ccccc1)c1ccccc1`: the outcome was inactive.

Regarding `CCCCOc1ccc(N)cc1`, the result was inactive.

For the molecule `N#C[C@@H]1CC(F)(F)CN1C(=O)CNC1CC2CCC(C1)N2c1ncccn1` (stereo not given in full), the outcome was inactive.

Consider `Cc1cc(C)n(CO)n1`, for which the outcome was inactive.

Turning to `Oc1ccc(Oc2ccccc2)cc1`, the outcome was inactive.

Turning to `C=CCCC`, the result was inactive.

`CCC(=O)O[C@]1(C(=O)COC)[C@@H](C)C[C@H]2[C@@H]3CCC4=CC(=O)C=C[C@]4(C)C3(F)[C@@H](O)C[C@@]21C` (stereo not given in full): the outcome was inactive.

Regarding `CCCCC(CC)COCCC#N` (stereo not given), the outcome was inactive.

Turning to `CC(C)Cc1nccs1`, the result was inactive.

Turning to `O=P(c1ccccc1)(c1ccccc1)c1ccccc1`, the outcome was inactive.

As for `CC1(C)CC(=O)CC(C)(C)N1`, the result was inactive.

On to `O=C(c1ccc(Cl)cc1)c1ccc(Cl)cc1`, for which the outcome was inactive.

Turning to `CCC(CC)C(=O)O`, the result was inactive.

`O=[N+]([O-])c1ccc(Cl)cc1Cl`: the outcome was inactive.

Consider `S=c1[nH][nH]c(=S)s1`, for which the result was inactive.

As for `CCCCCCCCCCCCN1CCOCC1`, the result was inactive.

In the case of `CCCC(=O)OCCC(C)C`, the outcome was inactive.

`CCCCCCCCCCCCSC#N`: the result was inactive.

For `COc1ccc(/C(C)=C/C(=O)O)c(OC)c1`, the result was inactive.

As to `O=C(c1ccco1)N1CCNCC1`, the outcome was inactive.

Take `OCCCO`: the outcome was inactive.

As to `O=C1CCCN1CCO`, the result was inactive.

For `CC[C@H](NC(C)C)[C@H](O)c1ccc(O)c2[nH]c(=O)ccc12`, the result was inactive.

In the case of `OCCOc1cccc(OCCO)c1`, the outcome was inactive.

Consider `C=C(C)C(=O)OCCCCCCCCCCOC(=O)C(=C)C`, for which the outcome was inactive.

`CC(C)(C)NCC(O)COc1ccc(NC(=O)NC2CCCCC2)cc1` (stereo not given): the result was inactive.

With `CC(C(=O)O)c1ccc2c(c1)Cc1cccnc1O2` (stereo not given), the result was inactive.

Turning to `CCOc1ccc2c(c1)C(C)CC(C)(C)N2` (stereo not given), the result was inactive.

Turning to `Cc1ccc(Cl)c(OCC(O)CNC(C)(C)C)c1` (stereo not given), the result was inactive.

As for `COc1ccc(CN(CCN(C)C)c2ncccn2)cc1`, the outcome was inactive.

With `C/C=C1\[C@H]2C=C(C)C[C@]1(N)c1ccc(=O)[nH]c1C2`, the result was inactive.

Regarding `CCC[Si](OC)(OC)OC`, the outcome was inactive.

For the molecule `CCCCCCCCS`, the outcome was inactive.

As for `O=C(O)c1ccccc1[N+](=O)[O-]`, the result was inactive.

Consider `CCCc1nc(C)c2c(=O)[nH]c(-c3cc(S(=O)(=O)N4CCN(CC)CC4)ccc3OCC)nn12`, for which the result was inactive.

As to `COc1ccc(C(=O)c2ccc(C)cc2)c(O)c1`, the result was inactive.

As to `C1=COCCC1`, the result was inactive.
